# KDM4E inh – blocks human JMJD2E demethylase activity | AID 2147 | JMJD2E catalytic domain, FDH-coupled NADH fluorescence (FDH is formaldehyde dehydrogenase) | 230,000 tested, 1.6% active | Potency, µM (top dose mostly 57.1 µM), for the others: at the top dose activity change, negative = inhibition, usual class: inhibitors | B2RXH2;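 also: potency is read from the fitted curve at half-maximal effect; 0% = wells with enzyme and -100% = buffer wells without enzyme; nearly all actives have a fitted effect of over 50% in size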
# CBFb RUNX1 block – blocks binding between human CBF-beta and RUNX1. Potency, µM (titrated, usually from 59.8 µM), for the others: at the top dose activity, negative = inhibition, usual class: inhibitors. AlphaScreen CBFb-His/RUNX1-biotin binding, biochemical. AID 1477. 230,000 tested, under 10 active; active = well fitted curve in the direction sought with a large enough effect; inconclusive = small, poorly fitted or top-dose-only effect, or another doubt; inactive = no such curve, though single readings can be large; an effect the other way counts as inactive or inconclusive; also: % of control where 0% means no effect
#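 Room-temperature protein-protein interaction test with 30 nM each of His-tagged CBF-beta and biotinylated RUNX1, 15 min with compound, then 90 min with nickel plus streptavidin beads. Signal read in AlphaScreen mode.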
# HTT ATP protect – Huntington cell model cytoprotection by ATP luminescence; PC12 HTT-Q103 induced, cytoprotection, ATP luminescence, 40 h; Potency, µM (doses to about 56.4 µM), for inactives: cytoprotection (ATP increase), hits mostly activators; 230,000 tested, 0.14% active; active = well fitted curve in the direction sought with a large enough effect; inconclusive = small, poorly fitted or top-dose-only effect, or another doubt; inactive = no such curve, though single readings can be large; an effect the other way counts as inactive or inconclusive; also: potency is read from the fitted curve at half-maximal effect; % of control where 0% means no effect; nearly all actives have a fitted effect of over 45% in size
#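 Stable PC12 Q103-GFP cells in serum-supplemented, phenol red-free DMEM; induction by tebufenozide at 100 nM final; compound dose series; cell viability quantified luminescently from ATP.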
# HPGD inh – blocks human HPGD enzyme activity. P15428. purified HPGD, NADH fluorescence kinetic, PGE2 substrate. 150,000 tested, 4.3% active. Potency, µM, without a hit: top-dose activity change, negative = inhibition, usual class: inhibitors; also: potency is read from the fitted curve at half-maximal effect; % is scaled to controls: 0 for no effect and ±100 for the full control effect
#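 NADH formation kinetics: reaction with 30 uM PGE2 and 1 mM NAD+ (final), 20 nM enzyme, Tris-HCl pH 8 with Tween 20, after 15 min compound preincubation at room temperature. Fluorescence change, last versus first of five reads.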
# ALDH1A1 block – blocks purified human ALDH1A1 activity. P00352. Purified ALDH1A1, NADH fluorescence, propionaldehyde substrate. Potency, µM (series often up to 75.3 µM), inactives show at the highest dose activity, negative = inhibition, usual class: inhibitors. 220,000 tested, 7.3% active. AID 1030;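 also: potency is read from the fitted curve at half-maximal effect; plate controls were no enzyme wells and a reference inhibitor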
# Target sequence (P00352 whole entry, looked up): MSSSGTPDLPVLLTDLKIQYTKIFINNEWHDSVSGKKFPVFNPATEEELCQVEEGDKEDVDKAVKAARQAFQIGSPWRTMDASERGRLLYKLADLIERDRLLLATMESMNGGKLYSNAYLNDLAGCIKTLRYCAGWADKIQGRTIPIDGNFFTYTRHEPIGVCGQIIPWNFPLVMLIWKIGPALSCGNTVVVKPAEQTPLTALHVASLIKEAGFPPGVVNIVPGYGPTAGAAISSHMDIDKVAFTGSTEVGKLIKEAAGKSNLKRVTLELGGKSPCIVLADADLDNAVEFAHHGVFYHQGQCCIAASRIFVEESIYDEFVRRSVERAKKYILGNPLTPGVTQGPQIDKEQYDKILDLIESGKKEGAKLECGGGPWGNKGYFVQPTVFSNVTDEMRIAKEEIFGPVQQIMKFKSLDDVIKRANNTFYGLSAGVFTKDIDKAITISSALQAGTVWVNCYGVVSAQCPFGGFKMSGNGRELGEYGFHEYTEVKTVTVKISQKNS
# HttQ103 aggreg – inhibitors of mutant huntingtin aggregate formation in PC12 cells | Potency, µM (doses to about 46.1 µM), for the others: at the highest dose activity change, negative = inhibition, hits mostly inhibitors | 220,000 tested, 1.1% active | PC12 HttQ103-GFP aggregates, Acumen cytometry, 40 h; active = well fitted curve in the direction sought with a large enough effect; inconclusive = small, poorly fitted or top-dose-only effect, or another doubt; inactive = no such curve, though single readings can be large; an effect the other way counts as inactive or inconclusive; also: potency is read from the fitted curve at half-maximal effect; % is scaled to controls: 0 for no effect and ±100 for the full control effect; nearly all actives have a fitted effect of over 60% in size
#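 Multiplexed with ATP-based cell death, this channel scores GFP aggregates in PC12 cells expressing inducible HTTex1-Q103-GFP. Induction used 100 nM tebufenozide; compounds were tested in concentration series.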
# * hit, by the source's call; ? = inconclusive; · = no result shown; [ ] = remark or other dose. A selection: hits, their analogues and other compounds. The true share with any hit is near 9.8%. Unless noted, calls follow the shape of the dose curve; as a rule, active = well fitted inhibition curve with a large enough effect (not every such curve was filed as active); inconclusive = small, poorly fitted or top-dose-only effect, or another doubt; inactive = no such curve, though single readings can be large or run the other way.
SMILES,KDM4E inh,CBFb RUNX1 block,HTT ATP protect,HPGD inh,ALDH1A1 block,HttQ103 aggreg
CCN(CC)CCNC(=O)c1cc2cc(Br)ccc2s1,2%,6%,-2%[10 µM],·,4%,-11%
O=C(CSc1ccc(-c2ccccc2)nn1)N1CCOCC1,-1%,5%,-15%,-22%,28µM*,10%
Cc1cc(N2CCOCC2)ccc1/C=C1\SC(=O)N(C(C)C)C1=O,11%,2%,17%,-17%,5µM*,-18%
CCCN(CCC)C(=O)COc1cc(=O)n(CC)c2ccccc12,-6%,7%,-22%,25µM*,-7%,0%
C=CCOc1c(OC)cc(Cl)cc1C1NC(=O)NC(C)=C1C(C)=O (centres undefined),4%,5%,-2%,-4%,10%,-2%
c1cncc(-c2nn3c(Cn4cnc5ccccc54)nnc3s2)c1,1%,-8%,19%[10 µM],3.2µM*,1µM*,-17%
Cc1nn(C)cc1C(C)NCc1c(C(=O)N2CCCCCCC2)nc2ccc(Cl)cn12 (centres undefined),-21%,10%,-11%[10 µM],·,3.2µM*,8%[9.22 µM]
Cn1cnnc1SCC(=O)Nc1sc2c(c1C#N)CCCCC2,-3%,3%,16%[10 µM],-13%,7.1µM*,6%
CC(C)OC(=O)CC(NC(=O)OC(C)(C)C)c1ccccc1 (centres undefined),4%,-5%,?,-7%,13%,17%
Cc1ccc(S(=O)(=O)NCC2CCCO2)cc1[N+](=O)[O-] (centres undefined),8%,-2%,22%[10 µM],-7%,-8%,7%
CN1CCN(c2nc(-c3ccccc3)nc(-c3ccc(F)cc3)c2C#N)CC1,?,7%,·,·,0%,-3%
O=C1NC2CCc3nc4ccccc4c(=O)n3C2=Nc2ccccc21 (centres undefined),10%,11%,7%[10 µM],·,-1%,8%[9.22 µM]
O=C(COc1ccccc1Cl)NC(=S)Nc1cccc(NC(=O)c2ccccc2Cl)c1,2%,1%,-29%,-20%,?,-3%
COC(=O)c1cc(=O)n(Cc2cccs2)c(=Nc2ccc(F)cc2)s1,13%,-14%,3%[10 µM],·,10µM*,-1%[9.22 µM]
Nc1ccccc1Oc1ccccc1,·,19%,·,·,·,·
Cc1c(C(=O)N2CCCCC2)nnn1-c1nonc1N,6%,2%,12%,16µM*,7.9µM*,13%
Cc1cc(NC(=O)c2cc(-c3ccco3)on2)n(-c2ccccc2)n1,?,11%,-12%[10 µM],-11%,?,-9%
COc1ccc(NC(=O)C23CCC(C)(C(=O)O2)C3(C)C)cc1 (centres undefined),7%,-2%,8%,3%,6%,-1%
CCN(CC)S(=O)(=O)c1ccc(NC(=O)c2ccc(NS(C)(=O)=O)cc2)cc1,-10%,9%,-7%,-19%,?,-12%
CCOc1cc(N2CCOCC2)c(OCC)cc1NC(=O)Cc1ccc(OC)c(OC)c1,-23%,-6%,-15%,-5%,-4%,6%
CC(C)C(OC(=O)c1ccco1)C(=O)NCc1ccccc1 (centres undefined),3%,8%,19%[10 µM],13µM*,0%,-8%
O=C(CNC(=S)N(Cc1ccccc1)Cc1ccccc1F)NCc1ccc(Cl)cc1,-4%,-17%,-79%,·,?,?
N#C/C(=C\N1CCNC1=S)C(=O)c1ccc2ccccc2c1,·,·,9%[10 µM],-13%,?,·
Cc1ccc(S(=O)(=O)N2CCC(=O)N(CCOC(=O)Nc3ccc(C)c(C)c3)CC2)cc1,4%,13%,·,3%,-2%,17%
CCOc1cccc(/C=C2\NC(=S)N(c3ccccc3)C2=O)c1O,5%,-21%,-6%[10 µM],·,20µM*,2%[9.22 µM]
Cc1nc2ccccn2c1/C(O)=C1\C(=O)C(=O)N(CCCn2ccnc2)C1c1ccncc1 (centres undefined),-24%,3%,-8%,-20%,-3%,3%

# Screening data from PubChem.
